Test results from the supplement of paper PMC3334620.
Over roughly 33,000 sequences, “E-score (-0.5 to 0.5)” has its median near -0.054; the highest 2% begin near 0.35. Only a selection was taken, and the highest values are over-represented in it overall.

biological target: T1, Stb5 (UniProt P38699); assay: PBM E-score (8-mer binding enrichment) (E-score (-0.5 to 0.5)); higher = stronger / more preferred TF binding; conditions: protein concentration: 200 nM; construct: GST-full length
T1 sequence: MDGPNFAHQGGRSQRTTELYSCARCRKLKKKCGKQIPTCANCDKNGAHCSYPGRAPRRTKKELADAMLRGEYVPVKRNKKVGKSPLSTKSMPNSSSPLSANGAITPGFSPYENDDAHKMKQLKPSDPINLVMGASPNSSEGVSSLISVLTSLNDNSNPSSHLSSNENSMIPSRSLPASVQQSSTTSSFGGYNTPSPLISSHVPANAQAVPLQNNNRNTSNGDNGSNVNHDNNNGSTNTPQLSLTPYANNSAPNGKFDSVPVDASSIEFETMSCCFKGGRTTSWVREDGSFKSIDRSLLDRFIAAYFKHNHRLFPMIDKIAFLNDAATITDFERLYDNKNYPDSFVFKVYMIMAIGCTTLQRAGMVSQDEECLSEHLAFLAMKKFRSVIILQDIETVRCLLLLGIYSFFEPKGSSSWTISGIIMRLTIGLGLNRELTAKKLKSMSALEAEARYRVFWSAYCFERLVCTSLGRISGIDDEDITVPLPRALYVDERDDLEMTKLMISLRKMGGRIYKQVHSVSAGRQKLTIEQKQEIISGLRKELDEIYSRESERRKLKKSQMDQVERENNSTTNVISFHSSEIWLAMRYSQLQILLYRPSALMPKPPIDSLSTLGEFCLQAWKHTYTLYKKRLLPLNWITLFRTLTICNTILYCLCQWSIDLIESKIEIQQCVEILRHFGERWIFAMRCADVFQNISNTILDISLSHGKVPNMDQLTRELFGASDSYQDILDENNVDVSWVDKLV
Description: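 Universal 'all 10-mer' protein binding microarrays (Agilent AMADID 015681) probed with GST-tagged S. cerevisiae TFs (full-length or DBD) made by in vitro transcription/translation (PURExpress), about 100-200 nM. Bound TF was detected with fluorescent anti-GST. Each ungapped 8-mer (which stands for itself and its reverse complement) is scored by the PBM enrichment score (E-score), a modified Wilcoxon-Mann-Whitney statistic from -0.5 to +0.5, computed with the Universal PBM Analysis Suite. Scale: above 0.35 generally sequence-specific binding.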

Row | Sequence | PBM E-score
1 | CGGTCACG | 0.149
2 | GCAGACTA | -0.158
3 | CCGCCGCC | 0.361
4 | CCGTCGTC | 0.161
5 | CGTTACCA | -0.112
6 | TCTGTGCA | -0.195
7 | ATGCCGTG | 0.144
8 | ACCACCTA | -0.134
9 | AGTACCGG | 0.367
10 | AGGCGGCA | 0.238
11 | CCATCGCG | 0.195
12 | ATAAATCC | 0.382
13 | AAGGCCCA | -0.17
14 | GGTGTAAC | 0.381
15 | ATAGCCAC | -0.171
16 | CACAGCGG | 0.286
17 | GCCTCCTA | -0.0585
18 | AGGGTATA | 0.217
19 | AGACCGTC | 0.252
20 | ACCCCGAT | 0.441
21 | GTCCGACA | 0.403
22 | TAGATTGA | 0.0223
23 | CTGCAGCC | -0.218
24 | CGGCCGCA | 0.235
25 | AGCATCGG | 0.214

Row | Sequence | PBM E-score
26 | ATCGGACC | 0.398
27 | ACCGGTGC | 0.377
28 | AACGTCCG | 0.375
29 | ATCGCCGA | 0.387
30 | CGGGGGAA | 0.257
31 | ATTGCAGA | -0.201
32 | GGGCCGAA | 0.175
33 | CACACTAG | -0.189
34 | CCTCCGGA | 0.219
35 | CAAACCCG | 0.216
36 | GGCTCCGA | 0.0871
37 | ATCGATAA | -0.139
38 | CCCGCGGG | 0.361
39 | ACGGTACC | 0.283
40 | AGGGGGAC | -0.248
41 | CCGGCACC | 0.278
42 | GCTTGAAA | -0.11
43 | CCGAGGAG | 0.0924
44 | AGTCGGAA | 0.221
45 | AGGCGACG | -0.112
46 | ATGGGTGA | -0.12
47 | AGGGGCGG | 0.36
48 | GATAGGTA | -0.0734
49 | CCAGCCAG | -0.223
50 | AGGAGGTA | -0.0118

Row | Sequence | PBM E-score
51 | CACTGTCA | -0.352
52 | GAGCCCGC | 0.252
53 | CACCCCGA | 0.325
54 | GATCCCGC | 0.232
55 | AGCCGGCA | 0.256
56 | ACCCGGTC | 0.204
57 | CAACAATG | -0.0552
58 | ACATCCGC | 0.339
59 | ACTCTAAA | 0.01
60 | CCGACGGC | 0.372
61 | CGTCGGGA | 0.337
62 | ATTTAGAG | -0.138
63 | GGGCCATA | 0.0906
64 | AGAATCTG | -0.0539
65 | CTGCGTCA | -0.121
66 | GCTCGGAC | 0.242
67 | AGTCCGAA | 0.299
68 | ACGGTGAT | 0.367
69 | CCGGCGGA | 0.385
70 | CGGCTCTC | -0.0773
71 | ACCAGATC | -0.153
72 | ATGTCCCG | 0.219
73 | AAGCTGAA | -0.152
74 | CGACGGAA | 0.262
75 | AGGCGGGC | 0.275

Row | Sequence | PBM E-score
76 | AAGCCCGT | 0.417
77 | ACGGGGTA | 0.248
78 | AGGGCGCC | -0.0741
79 | ACCCCCGT | 0.365
80 | ACCCCGAA | 0.37
81 | AAAGGCCC | 0.274
82 | ATACCCCC | 0.351
83 | ATGCGGTA | 0.243
84 | CGCGGTTC | 0.205
85 | AAGCCCGC | 0.443
86 | AATCGCCG | 0.407
87 | CAGGCCGC | 0.187
88 | CTGACCAA | -0.176
89 | ACCGCACG | 0.153
90 | AGTACCCG | 0.0305
91 | ATCAAGGA | -0.12
92 | AACCTAGC | -0.17
93 | AGAGTCCG | 0.378
94 | CTTCAAAG | -0.124
95 | AGGTTCTA | 0.0114
96 | CCCTTGGC | -0.224
97 | AGGCGGAT | 0.0922
98 | ATTGCCGC | 0.351
99 | AAGGCTCT | -0.214
100 | AGCTCCTG | -0.18

Row | Sequence | PBM E-score
101 | ATTCCCGA | 0.379
102 | GGTACTTA | 0.233
103 | GAGGCTGC | -0.213
104 | GGGGTTAA | 0.404
105 | ATCGTATC | -0.175
106 | CGGGACTA | 0.451
107 | CCCGGACC | 0.185
108 | ATGGTCTA | -0.23
109 | CCGCCGTC | 0.29
110 | CGGACACG | 0.232
111 | ACTTAAAC | -0.0316
112 | AGCACCAC | -0.0526
113 | ACTCTCTA | -0.205
114 | AGAGTTAC | -0.241
115 | CACTGCAA | -0.139
116 | GAGTCCGC | 0.371
117 | TATCCTAA | -0.109
118 | GGGGGAAA | 0.165
119 | AGCACCTG | -0.14
120 | CACCGCTG | 0.405
121 | GTCCGCCA | 0.4
122 | GCCCGACA | 0.334
123 | ACCACCGA | 0.357
124 | AAGGACCA | -0.0213
125 | CCTGTGAC | -0.0962

Row | Sequence | PBM E-score
126 | GCGGTGCC | 0.387
127 | GAGAGGCC | -0.0937
128 | AAAGACCA | -0.216
129 | GGGAATAA | 0.373
130 | ACTGTATG | -0.0542
131 | GTCCTCAA | -0.137
132 | CTACGAGA | -0.102
133 | AATCCGGG | 0.233
134 | CGCTCCGC | 0.164
135 | CGGGCTTA | 0.473
136 | CCACCGAG | 0.0738
137 | ATTACCTG | -0.0469
138 | AGCTCGAA | -0.0836
139 | GTCCCTGA | -0.284
140 | GGAACAGA | -0.104
141 | CAAGATGG | -0.13
142 | ATCGGACA | 0.332
143 | CCCCGTGC | 0.375
144 | ATATTCCC | 0.372
145 | GCACCGAC | 0.45
146 | AGCCCGCG | 0.334
147 | GGCAGCTA | -0.0896
148 | GCATAAGC | 0.0731
149 | AAACGAAG | -0.0773
150 | CGGACTAA | 0.428

Row | Sequence | PBM E-score
151 | ACCAGACA | -0.0752
152 | GGGCGGCA | 0.323
153 | AGCTCCGC | 0.406
154 | GACGCCGA | 0.342
155 | GTGAAGCA | -0.165
156 | CCGTCTCC | 0.22
157 | ACAGTTAC | -0.0633
158 | AAAACGCC | 0.368
159 | ACGCGGTA | 0.215
160 | GTCGTTAA | -0.0792
161 | ACCGTCGA | 0.286
162 | CGTGTTAA | -0.191
163 | ATAATGAA | -0.076
164 | CCCGCTAC | 0.216
165 | GTTAGAAC | 0.0768
166 | CGGGGCTA | 0.454
167 | GGGATCTA | 0.0662
168 | ATAAAGCC | 0.359
169 | ATCGCCAG | -0.0866
170 | CCGCCGAC | 0.356
171 | AATCGGAC | 0.362
172 | AACACATA | -0.222
173 | AGCTGGTC | -0.26
174 | CAAGAAGG | -0.193
175 | GAGCGGGA | 0.249
